In PubChem BioAssay (NCI) one finds growth data, which are given here for 13 compounds.

Among the test systems are NCI-H23 lung; NCI-H226 lung; NCI-H322M lung; HOP-62 NSCLC; NCI-H460 lung; HOP-92 NSCLC; NCI-H522 lung; A549/ATCC NSCLC; 786-0 renal; COLO 205 colon.
Holding throughout (test): NCI-60 one-dose screen, 48 h (100 = growth as untreated, 0 = no growth, -100 = all killed)
Conditions in all cases: 10 µM unless noted

The panel holds about 83,000 compounds, 20% with a hit somewhere; the sample as a whole holds those more often.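 Assay: single dose, 48 h. Readout: percent growth (0 = no net growth; negative = cell death). Active: <10.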 Values without a mark were called inactive. Active and inactive are the calls of the source.

On to `COc1cc(NC(=O)c2cncnc2Nc2ccc3c(ccn3Cc3ccccn3)c2)cc(OC)c1`, for which the growth is 68.6% in the test with NCI-H23 lung; 76.1% with NCI-H226 lung; 76.4% with NCI-H322M lung; 43.9% with HOP-62 NSCLC; 20.5% in the test with NCI-H460 lung; 54.2% in the test on HOP-92 NSCLC. For the same compound, the growth is 38.9% in the test with NCI-H522 lung, 53.9% in the test with A549/ATCC NSCLC, 49.4% with 786-0 renal and 44.9% in the test with COLO 205 colon.

Regarding `FC(F)(F)c1ccc(Cn2cc(CSc3nc4ccccc4s3)nn2)cc1`, the growth was 97.6% in the test with NCI-H23 lung; 83.1% in the test on NCI-H226 lung; 94.4% in the test on NCI-H322M lung; 89% with HOP-62 NSCLC; 102% in the test with NCI-H460 lung; 85.4% with HOP-92 NSCLC. The growth is 88.2% with NCI-H522 lung, 90.1% in the test on A549/ATCC NSCLC, 98.1% in the test with 786-0 renal and 103% in the test on COLO 205 colon.

On to `CCOC(=O)C1=C(C)/C(=C\c2[nH]c(C)c(C(=O)OCC)c2C)N=C1C`, for which the growth in the test with NCI-H23 lung is 80.2%; with NCI-H226 lung, 94.3%; with NCI-H322M lung, 93.5%; in the test on HOP-62 NSCLC, 83.2%; in the test on NCI-H460 lung it was 102%; in the test with HOP-92 NSCLC it was 103%. The growth was 75.4% in the test on NCI-H522 lung, 86.7% with A549/ATCC NSCLC, 98.9% in the test with 786-0 renal and 85.2% in the test on COLO 205 colon.

For the compound `COc1ccc(-c2cc(-c3ccccc3)nc(N3CCN(CCNc4ccnc5cc(Cl)ccc45)CC3)n2)cc1`, the growth is 14.8% with NCI-H23 lung; 67.5% in the test with NCI-H226 lung; 88% in the test with NCI-H322M lung; 94.8% with HOP-62 NSCLC; -68.6% (active) in the test on NCI-H460 lung; -34.3% (active) in the test on HOP-92 NSCLC. Moreover, the growth in the test on NCI-H522 lung was 2.04% (active); in the test on A549/ATCC NSCLC it was -16% (active); with 786-0 renal, -94.6% (active); in the test on COLO 205 colon, -69.1% (active).

With `NC(=O)c1cccc([C@@H]2O[C@H](CO)[C@@H](O)[C@H]2O)c1`, the growth was 63.7% in the test with NCI-H23 lung; 73.1% in the test on NCI-H226 lung; 87% with NCI-H322M lung; 47.7% in the test on HOP-62 NSCLC; 103% in the test with NCI-H460 lung; 52.4% in the test with HOP-92 NSCLC. Besides, the growth in the test on NCI-H522 lung was 42.2%; in the test with A549/ATCC NSCLC, 71.6%; with 786-0 renal, 12.9%; with COLO 205 colon, 40.5%.

`C#CC#CC#CC#CC#CC#CC#CC#CC[C@@H]1OC[C@@H](COC(=O)O[C@@H](C(=O)O[C@H]2C[C@@]3(O)[C@@H](OC(=O)c4ccccc4)[C@@H]4[C@]5(OC(C)=O)CO[C@@H]5C[C@H](O)[C@@]4(C)C(=O)[C@H](OC(C)=O)C(=C2C)C3(C)C)[C@@H](NC(=O)c2ccccc2)c2ccccc2)O1`: the growth was 27.1% in the test with NCI-H23 lung; 32.3% with NCI-H226 lung; 23.5% in the test on NCI-H322M lung; 95.2% in the test with HOP-62 NSCLC; 99.7% in the test with NCI-H460 lung; 42.9% in the test on HOP-92 NSCLC. Besides, the growth was 92.4% in the test on NCI-H522 lung, 94.7% with A549/ATCC NSCLC, 16.3% with 786-0 renal and 108% in the test with COLO 205 colon.

As for `COc1cc(/C=C2\CN(S(=O)(=O)c3ccccc3)C/C(=C\c3cc(CN4CCCCC4)c(O)c(OC)c3)C2=O)cc(CN2CCCCC2)c1O`, the growth is -74.7% (active) in the test on NCI-H23 lung; 43.4% in the test with NCI-H226 lung; -30.1% (active) with NCI-H322M lung; 104% in the test on HOP-62 NSCLC; -62.6% (active) in the test with NCI-H460 lung; -65.2% (active) with HOP-92 NSCLC. Also, the growth is -46.8% (active) with NCI-H522 lung, 12.1% in the test on A549/ATCC NSCLC, -68.8% (active) in the test on 786-0 renal and -4.52% (active) in the test on COLO 205 colon.

On to `CCN1CCN(CC(=O)Nc2nc3ccc(NCc4ccc(F)cc4)cc3s2)CC1`, for which the growth with NCI-H23 lung was 90%; in the test with NCI-H226 lung, 90.9%; in the test with NCI-H322M lung, 94.3%; in the test with HOP-62 NSCLC, 91.8%; in the test on NCI-H460 lung, 98.8%; with HOP-92 NSCLC, 61.3%. The growth is 104% in the test with NCI-H522 lung, 99.8% with A549/ATCC NSCLC, 93% in the test with 786-0 renal and 78% in the test on COLO 205 colon.

Regarding `O=C(NNC(=O)c1ccc(NC(=O)c2ccccn2)cc1)Nc1ccc2ccccc2c1`, the growth in the test on NCI-H23 lung was 96.5%; in the test on NCI-H226 lung, 103%; in the test on NCI-H322M lung, 103%; in the test with HOP-62 NSCLC, 115%; in the test with NCI-H460 lung, 110%; with HOP-92 NSCLC, 108%. Further, the growth in the test on NCI-H522 lung is 105%; in the test on A549/ATCC NSCLC, 108%; in the test with 786-0 renal, 111%; with COLO 205 colon it was 130%.

As to `CCOC(=O)C1=C(C)C(Cl)=N/C1=C\c1[nH]c(Cl)c(C)c1C(=O)OCC`, the growth in the test on NCI-H23 lung is 98.2%; with NCI-H226 lung it was 65.1%; in the test on NCI-H322M lung, 100%; in the test on HOP-62 NSCLC it was 96.5%; in the test on NCI-H460 lung it was 108%; in the test on HOP-92 NSCLC, 87.8%. For the same compound, the growth was 77.5% with NCI-H522 lung, 78% with A549/ATCC NSCLC, 97.7% in the test on 786-0 renal and 107% in the test on COLO 205 colon.

Turning to `COc1ccc(CCN(CC(=O)N(CC(N)=O)C2CCC[C@@H]2OCc2ccccc2)C(=O)CN(C(=O)CN(CCc2ccc(Cl)cc2)C(=O)CN(C(=O)CN(C)Cc2ccccc2F)[C@H](C)C2CCCCC2)[C@H](C)C2CCCCC2)cc1OC` (stereo not given in full), the growth was 31.9% in the test on NCI-H23 lung; 53.5% in the test with NCI-H226 lung; 40.6% in the test with NCI-H322M lung; 41.8% in the test on HOP-62 NSCLC; 28.3% in the test with NCI-H460 lung; 10.3% in the test on HOP-92 NSCLC. Moreover, the growth in the test with NCI-H522 lung is 24.5%; in the test with A549/ATCC NSCLC, 23.4%; with 786-0 renal, 44%; in the test with COLO 205 colon it was -17.4% (active).

As to `CN1CCN(CCOc2ccc(-c3cnc4c(-c5cccc(F)c5F)cnn4c3)cc2)CC1`, the growth was 35.9% with NCI-H23 lung; 97.9% in the test with NCI-H226 lung; 96% with NCI-H322M lung; 106% in the test with HOP-62 NSCLC; -55.9% (active) in the test with NCI-H460 lung; 100% with HOP-92 NSCLC. For the same compound, the growth in the test on NCI-H522 lung was 88.6%; in the test on A549/ATCC NSCLC, -7.4% (active); in the test on 786-0 renal, -61.4% (active); with COLO 205 colon, 87.6%.

Consider `CC1=C2[C@@H](CC1)[C@]1(C)O[C@@](C3CCCCC3)(C[C@H]1OC(=O)CO)[C@H]2OC(=O)/C=C/c1ccccc1`, for which the growth was 93.6% in the test on NCI-H23 lung; 76.5% in the test with NCI-H226 lung; 94.6% in the test with NCI-H322M lung; 91% with HOP-62 NSCLC; 75.8% with NCI-H460 lung; 44.3% in the test on HOP-92 NSCLC. Also, the growth in the test on NCI-H522 lung is 68%; in the test with A549/ATCC NSCLC, 63.1%; in the test on 786-0 renal it was 55.9%; with COLO 205 colon, 93.8%.
